Source: PubChem (several laboratories)
In the library only some 2.2% were active in any assay of this set; here they are far more common.
aSyn UTR inh = MLPCN primary screen, SNCA 5' untranslated region; alpha-synuclein 5'UTR reporter, inhibitor activity; inhibition, % (tested at 7.5 µM); actives 0.82% (n = 300,000); in the data active = inhibition above about 60%; inconclusive = no clear call, values can overlap the other calls;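 note: H4 neuroglioblastoma cells stably carrying SNCA 5'UTR luciferase fusion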
KLF5 inhibitor = suppresses KLF5 promoter-driven expression | DLD-1 KLF5 promoter-luciferase reporter, luminescence | actives 0.23% (n = 290,000) | inhibition, % at 5 µM;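 active = inhibition above a per-plate limit of that plate's mean compound inhibition plus 3 SD, cut at about 60% in these data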;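 note: higher means less KLF5 promoter-driven luciferase light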
IEC-6 tox = IEC-6 cytotoxicity, counter-screen for KLF5 inhibitors; luminescence viability; inhibition, % at 5 µM; actives 0.78% (n = 290,000); AID 1825; in the data active = inhibition above about 22%
BaF3 tox = counter-screen for JAK2V617F inhibitors: parental Ba/F3 viability inhibitors; CellTiter-Glo ATP luminescence; inhibition, % at 5.6 µM; actives 1.1% (n = 220,000); AID 1486;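 active = inhibition above a per-campaign cutoff, the mean inhibition of all tested compounds plus 3 SD, cut at about 27% in these data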
APP transl inh = APP translation inhibition; SH-SY5Y APP 5'UTR-luciferase reporter, luminescence; inhibition, % at 2 µM; actives 0.82% (n = 190,000);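 active = inhibition above a set limit, derived from the sample mean plus 3 SD, cut at about 45% in these data; inconclusive = one replicate passes the limit while the other fails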
Ba/F3 V617F tox = lowers viability of Ba/F3 cells expressing EpoR and JAK2V617F; actives 1.1% (n = 220,000); inhibition, % at 5.6 µM; ATP luminescence; AID 1446;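 active = inhibition above the campaign mean plus 3 SD over all tested compounds, cut at about 24% in these data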;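 note: cytokine-independent growth of Ba/F3 cells driven by EpoR plus mutant JAK2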
Of the large screens only hits and unclear results are named; the others gave an inactive call.

O=C(C1CCCO1)N1CCN(C(=S)Nc2ccc(F)c(Cl)c2)CC1 (configuration not stated)	BaF3 tox 27.3, Ba/F3 V617F tox 27.6
C=CCOc1ccc(C(=O)n2cc(C(=O)OC)c3ccccc32)cc1	none (no result: BaF3 tox, APP transl inh, Ba/F3 V617F tox)
Cc1[nH]c(N=Nc2ccccc2)nc1N=Nc1ccccc1	aSyn UTR inh 63 (no result: APP transl inh)
CCOC(=O)Cc1nn(Cc2nc(-c3ccc(C#N)cc3)cs2)c(=O)c2ccccc12	none (no result: APP transl inh)
COc1ccc(NC(=O)CCN2C(=O)c3ccncc3C2=O)cc1OC	none (no result: APP transl inh)
Cc1ccc(O)c(/C=N/NC(=O)C2=NNC(c3ccccc3)(c3ccccc3)C2)c1	APP transl inh 77.8 (no result: aSyn UTR inh)
O=S(=O)(c1ccc(Cl)cc1)c1snnc1-c1ccccc1	aSyn UTR inh 116.1, BaF3 tox 32.5, APP transl inh 95.6, Ba/F3 V617F tox 43.8
O=S(=O)(Nc1cc(Sc2cccc3cccnc23)c(O)c2ccccc12)c1ccccc1	IEC-6 tox 98.1, APP transl inh 74.9
Cc1noc(C)c1S(=O)(=O)N1CCC(C(=O)NCCN2CCC(C)CC2)CC1	APP transl inh 61
O=C(CNC(=O)c1ccccc1Br)N/N=C/c1cc(Br)ccc1O	aSyn UTR inh 70
Cc1cccc2c1Sc1ccc(Cl)cc1CC2N1CCNCC1 (configuration not stated)	aSyn UTR inh 104 (no result: KLF5 inhibitor, IEC-6 tox, BaF3 tox, APP transl inh, Ba/F3 V617F tox)
Cn1cc(C(=O)N/N=C/C(Br)=C\c2ccccc2)ccc1=O	none
CCOC(=O)C1CCCN(Cc2cc(=O)oc3cc(C)c(C)cc23)C1 (configuration not stated)	BaF3 tox 82
COc1ccccc1CNC(=O)COC(=O)C1CCN(c2ccc(C(F)(F)F)cn2)CC1	none (no result: KLF5 inhibitor, IEC-6 tox, BaF3 tox, APP transl inh, Ba/F3 V617F tox)
CCOC(=O)Cn1c2c(c(=N)c3ccccc31)CCC2	none
O=C(CCc1nnc2ccc(N3CCCC3)nn12)Nc1cc(F)ccc1F	none (no result: BaF3 tox, APP transl inh, Ba/F3 V617F tox)
O=C(CCc1ccncc1)NC1CCCc2c1cnn2-c1cc(F)cc(F)c1 (configuration not stated)	aSyn UTR inh 79 (no result: BaF3 tox, APP transl inh, Ba/F3 V617F tox)
FC(F)Oc1ccc(-c2c[n+]3c(n2-c2ccccc2)CCCCC3)cc1	BaF3 tox 60, Ba/F3 V617F tox 64 (no result: APP transl inh)
Nn1c(Nc2ccccc2)nc2sc3c(c2c1=O)CCC3	IEC-6 tox 22.5
CC1CCC(C(C)C)C(OC(=O)Cn2c(-c3ccc(Cl)cc3)[n+](C)c3ccccc32)C1 (configuration not stated)	aSyn UTR inh inconclusive, BaF3 tox 95.2, Ba/F3 V617F tox 98.7 (no result: APP transl inh)
Cc1ccc(NC(=O)c2cc(=O)[nH]c3ccccc23)cc1C	none (no result: BaF3 tox, APP transl inh, Ba/F3 V617F tox)
COCCC(=O)N1CCCC(CNS(=O)(=O)c2ccc(OC)cc2)C1 (configuration not stated)	BaF3 tox 90
Fc1ccc(-c2nc3ccccc3[nH]2)cc1	BaF3 tox 63.0
O=C(Nc1ccc(Cl)c(Cl)c1)Nc1ccc(N2CCCC2)c(S(=O)(=O)Nc2ccccc2Cl)c1	aSyn UTR inh 95.2
Cc1ccc(C2(O)CN(c3ccccc3)C3=[N+]2CCS3)cc1 (configuration not stated)	none
CN(C)c1ccc(/C=N/n2c(C3CCCCC3)n[nH]c2=S)cc1	none (no result: BaF3 tox, APP transl inh, Ba/F3 V617F tox)
C#CCSc1nccc(-c2nn(-c3ccc(C)cc3)ccc2=O)n1	none (no result: APP transl inh)
Oc1cccc(C(=S)N2CCC(Cc3ccccc3)CC2)c1	none (no result: BaF3 tox, APP transl inh, Ba/F3 V617F tox)
C=CCN1C(=O)/C(=C\C(C)=C\c2ccccc2)SC1=S	none (no result: BaF3 tox, APP transl inh, Ba/F3 V617F tox)
COc1ccc(C2N=C(N)N=C(N)N2c2ccc(C)cc2)cc1 (configuration not stated)	none
Oc1ccc(Nc2nc3ccccc3nc2Nc2ccc(O)cc2)cc1	aSyn UTR inh 108, BaF3 tox 100, APP transl inh 87, Ba/F3 V617F tox 93
CC(/C=C1\SC(=S)N(CCCC(=O)Nc2ccc(C(=O)O)cc2)C1=O)=C\c1ccccc1	none
CCCCSc1nc(C)cc(SCC(=O)N/N=C/c2cccc(OC)c2O)n1	aSyn UTR inh 81
Cc1ccc(C(=O)Nc2nnc(SCC(=O)N3CCCc4ccccc43)s2)cc1	aSyn UTR inh 74
C#CC[N+](C)(C)CCCCCCCCCC	aSyn UTR inh 75.3, BaF3 tox 78.9, Ba/F3 V617F tox 78.5
Cc1ccc(Cl)cc1NC(=O)CN1CCOCC1	none (no result: KLF5 inhibitor, IEC-6 tox, BaF3 tox, APP transl inh, Ba/F3 V617F tox)
CN(CC1COc2ccccc2O1)C(=S)Nc1ccccc1 (configuration not stated)	BaF3 tox 28
COc1ccc(-c2cnnc(N/N=C/c3c(C)nn(-c4ccccc4)c3Cl)n2)cc1	APP transl inh 62.0
COc1ccc(-c2coc3cc4oc(=O)c5ccccc5c4cc23)cc1F	aSyn UTR inh 81, APP transl inh 96
CCn1cc(C(=O)N2CCN(c3ccc(F)cc3)CC2)c2cc(OC)c(OC)cc2c1=O	APP transl inh 47.7
CN(C(=S)NCCN1CCOCC1)C(c1ccccc1)c1ccccc1	BaF3 tox 44.0
CC(=O)Nc1ccc(NC(=O)c2cc(C)nn2-c2ccccc2)cc1	none
COc1ccc(OC)c2sc(N3CCc4ccccc4C3)nc12	none
Cc1cc(C)c(NC(=O)Cn2nnc(C(=O)NCc3ccc4c(c3)OCO4)c2N)c(C)c1	none (no result: BaF3 tox, APP transl inh, Ba/F3 V617F tox)
CN1/C(=C\C(=O)CN2C(=O)NC3(CCCCCC3)C2=O)C(C)(C)c2ccccc21	BaF3 tox 46, Ba/F3 V617F tox 41
CC(C)CN(C(=O)C(C)N1C(=O)c2ccccc2C1=O)c1c(N)n(Cc2ccccc2)c(=O)[nH]c1=O (configuration not stated)	none (no result: KLF5 inhibitor, IEC-6 tox, BaF3 tox, APP transl inh, Ba/F3 V617F tox)
CCCS(=O)(=O)c1nc(S(=O)(=O)c2ccc(C)cc2)c(N2CCN(CC)CC2)s1	none (no result: BaF3 tox, APP transl inh, Ba/F3 V617F tox)
CCC1=Nc2cc(C(=O)O)ccc2Sc2ccccc21	none
O=C(Oc1ccc(NC2=C(Cl)C(=O)c3ccccc3C2=O)cc1)c1ccc([N+](=O)[O-])cc1	none
C=CCNC(=S)NNC(=O)c1ccc(OCCC)cc1	none
CC(C)(C)OC(=O)N1CCC(C(=O)N[C@H](C(=O)O)c2ccccc2)(c2ccccc2)CC1	none (no result: BaF3 tox, APP transl inh, Ba/F3 V617F tox)
O=C(N/N=C/c1cccc2ccccc12)c1n[nH]c2c1CCCC2	APP transl inh 73.5
CC(=O)N1CCN(c2ccc(NC(=O)c3ccco3)cc2Cl)CC1	none (no result: BaF3 tox, APP transl inh, Ba/F3 V617F tox)
O=C(CN1CCC(NC(=O)c2cccc(F)c2)CC1)Nc1ccc(Br)cc1	aSyn UTR inh 68 (no result: BaF3 tox, APP transl inh, Ba/F3 V617F tox)
COc1ccc(CC(=O)Nc2ccc(OC)nc2)cc1	none
C=CCNc1nc(N)c([N+](=O)[O-])c(N2CCCCCC2)n1	aSyn UTR inh 69 (no result: BaF3 tox, APP transl inh, Ba/F3 V617F tox)
CCOC(=O)c1cccc(N2C(N)=NC(N)=NC2(C)C)c1	BaF3 tox 96, Ba/F3 V617F tox 73
COc1ccc(-c2nc(C(N)=O)c3[nH]c(=O)n(-c4cccc(Cl)c4)c3n2)cc1OC	none
COc1ccc(C(=O)Nc2ccc3[nH]ncc3c2)cc1OC	none (no result: BaF3 tox, APP transl inh, Ba/F3 V617F tox)
O=C(NCc1ccco1)c1ccc2c(c1)OCCO2	none (no result: BaF3 tox, APP transl inh, Ba/F3 V617F tox)
COc1ccc(OCc2cccc(C(=O)Nc3cc(C)on3)c2)cc1	aSyn UTR inh 66.5
COC(CNC(=O)CN1CCN(Cc2ccc(F)cc2Cl)C1=O)OC	none (no result: BaF3 tox, APP transl inh, Ba/F3 V617F tox)
